Measured values from PubChem BioAssay (NCATS).
Records with an inconclusive call do not appear. Activity calls are given as the source filed them. Unless noted, calls follow the shape of the dose curve; as a rule, active = well fitted curve in the direction sought with a large enough effect; inconclusive = small, poorly fitted or top-dose-only effect, or another doubt; inactive = no such curve, though single readings can be large; an effect the other way counts as inactive or inconclusive.

What was measured:
[1] = molecular target: Lysosomal acid glucosylceramidase (Homo sapiens) (UniProt P04062); experiment: Glucocerebrosidase-p2 (AID 348; in the data active = potency below about 10 µM; also: potency is read from the fitted curve at half-maximal effect); conditions: purified GBA, blue fluorogenic substrate, 40 min
Lysosomal acid glucosylceramidase (Homo sapiens), sequence (P04062 whole entry, looked up): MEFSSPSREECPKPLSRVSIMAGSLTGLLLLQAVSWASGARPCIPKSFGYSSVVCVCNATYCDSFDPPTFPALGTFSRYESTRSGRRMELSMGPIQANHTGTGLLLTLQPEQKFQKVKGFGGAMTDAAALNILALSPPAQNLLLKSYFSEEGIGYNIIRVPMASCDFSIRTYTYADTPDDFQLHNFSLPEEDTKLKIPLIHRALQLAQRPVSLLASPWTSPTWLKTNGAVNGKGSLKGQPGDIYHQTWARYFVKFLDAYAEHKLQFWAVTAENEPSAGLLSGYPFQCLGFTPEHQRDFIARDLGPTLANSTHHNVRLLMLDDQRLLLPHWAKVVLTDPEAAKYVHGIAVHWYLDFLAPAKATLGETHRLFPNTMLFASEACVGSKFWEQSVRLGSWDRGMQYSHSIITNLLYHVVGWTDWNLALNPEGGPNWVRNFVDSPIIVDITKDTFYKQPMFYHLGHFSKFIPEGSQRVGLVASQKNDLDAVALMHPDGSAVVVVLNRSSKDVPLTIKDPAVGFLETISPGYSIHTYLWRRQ
Outline: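 Normal human glucocerebrosidase (0.2 nM) with blue fluorogenic substrate (80 uM final) in citrate/phosphate pH 5.9 with 10mM sodium taurocholate, 0.01% tween-20; 40 min RT, NaOH/glycine stop; fluorescence Ex 365/Em 440; AC50 from a titration from 0.6 nM upwards.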

[2] = AP1 Signaling Pathway (AID 357; active = well fitted curve in either direction with a large enough effect, not every such curve was filed as active;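 also: ME-180 reporter cells stimulated with EGF at its EC50 level; % is scaled to controls: 0 for no effect and ±100 for the full control effect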); conditions: ME-180 AP-1-bla reporter, EGF-induced, beta-lactamase ratio, 5 h; at 7.69 µM (top of the series) unless noted
Outline: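 In this screen, ME-180 cells in Opti-MEM with 0.5% dialyzed FBS received EC50 EGF and compound titrations for 5 h. AP-1 reporter beta-lactamase was detected via CCF4 ratio, giving AC50 for positive and negative modulators.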

[3] = molecular target: Cytochrome P450 1A2 (Homo sapiens) (UniProt P05177); experiment: p450-cyp1a2 (AID 410; calls by dose curve; also: potency is read from the fitted curve at half-maximal effect)
Cytochrome P450 1A2 (Homo sapiens), sequence (P05177 whole entry, looked up): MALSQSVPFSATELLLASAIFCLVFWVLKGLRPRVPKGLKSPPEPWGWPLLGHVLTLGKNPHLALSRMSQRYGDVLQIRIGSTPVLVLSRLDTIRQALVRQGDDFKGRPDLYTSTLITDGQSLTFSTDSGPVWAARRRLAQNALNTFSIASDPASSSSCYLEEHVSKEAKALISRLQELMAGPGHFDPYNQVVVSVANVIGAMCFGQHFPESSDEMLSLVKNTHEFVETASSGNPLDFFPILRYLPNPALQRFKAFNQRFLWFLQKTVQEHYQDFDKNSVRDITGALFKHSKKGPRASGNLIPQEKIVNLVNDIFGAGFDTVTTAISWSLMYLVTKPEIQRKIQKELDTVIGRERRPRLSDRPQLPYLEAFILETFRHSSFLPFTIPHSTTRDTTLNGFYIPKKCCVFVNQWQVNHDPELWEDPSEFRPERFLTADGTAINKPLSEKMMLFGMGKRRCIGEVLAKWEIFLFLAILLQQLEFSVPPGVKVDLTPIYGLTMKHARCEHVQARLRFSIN
Outline: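 20nM CYP1A2, 100uM Luciferin-ME (=Km), 100mM KPO4; cpd 10 min RT; +NADPH regen, 60 min RT; stop/detect 20 min; luminescence. Normalized to furafylline 57 uM = full inhibition.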

[4] = NFAT Signaling Pathway (AID 444; active = well fitted curve in either direction with a large enough effect, not every such curve was filed as active;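 also: carbachol stimulus at about its EC50 of 1 µM final; % is scaled to controls: 0 for no effect and ±100 for the full control effect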); conditions: Jurkat NFAT-bla M1, carbachol, beta-lactamase ratio, 5 h; at 7.69 µM (top of the series) unless noted
Outline: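 Jurkat cells carrying an NFAT-driven β-lactamase reporter and co-transfected muscarinic M1 receptor were treated with compound plus carbachol (1 uM final, an EC50 level) for 5 h at 37 °C. CCF4 loading followed for 1 h at RT; 460/530 nm ratio gave %activity.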

[5] = molecular target: Glucocorticoid receptor (Homo sapiens) (UniProt P04150); experiment: GR-GFP Redistribution (AID 450;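 active = compounds whose dose series gives a full or clear partial fitted curve of increased nuclear translocation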; also: potency is read from the fitted curve at half-maximal effect); conditions: U2OS GR-GFP nuclear translocation, laser cytometry, 2 h
Glucocorticoid receptor (Homo sapiens), sequence (P04150 whole entry, looked up, the tested form may be a part): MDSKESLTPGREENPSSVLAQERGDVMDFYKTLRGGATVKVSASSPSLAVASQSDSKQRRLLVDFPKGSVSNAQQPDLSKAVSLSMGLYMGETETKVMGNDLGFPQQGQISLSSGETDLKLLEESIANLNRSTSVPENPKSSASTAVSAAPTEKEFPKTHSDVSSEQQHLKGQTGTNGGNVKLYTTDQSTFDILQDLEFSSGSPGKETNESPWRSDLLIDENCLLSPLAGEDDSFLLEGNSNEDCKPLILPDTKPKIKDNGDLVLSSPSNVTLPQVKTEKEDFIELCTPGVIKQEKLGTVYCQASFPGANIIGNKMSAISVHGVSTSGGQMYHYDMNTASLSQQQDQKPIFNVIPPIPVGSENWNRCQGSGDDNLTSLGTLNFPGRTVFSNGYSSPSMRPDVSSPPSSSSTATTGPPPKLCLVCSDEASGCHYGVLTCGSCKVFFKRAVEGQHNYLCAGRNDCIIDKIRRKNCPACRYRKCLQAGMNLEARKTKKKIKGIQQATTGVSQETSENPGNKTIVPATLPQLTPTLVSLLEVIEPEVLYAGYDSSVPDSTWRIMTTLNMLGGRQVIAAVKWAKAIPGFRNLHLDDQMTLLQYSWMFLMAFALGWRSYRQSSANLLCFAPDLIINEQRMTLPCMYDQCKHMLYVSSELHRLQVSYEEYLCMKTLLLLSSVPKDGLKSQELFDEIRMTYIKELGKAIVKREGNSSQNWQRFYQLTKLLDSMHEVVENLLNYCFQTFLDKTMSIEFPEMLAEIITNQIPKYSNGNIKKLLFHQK

[6] = molecular target: Glucocorticoid receptor (Homo sapiens) (UniProt P04150); experiment: GR-EFC Redistribution (AID 451; calls by dose curve; also: potency is read from the fitted curve at half-maximal effect); conditions: CHO-K1 GR-EFC translocation, beta-gal luminescence, 2 h
Outline: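 CHO-K1 cells stably expressing nuclear-localized β-gal enzyme acceptor and GR fused C-terminally to the enzyme donor fragment; ligand-driven nuclear translocation restores β-gal by complementation. Compounds titrated up to 46 uM final, 2 h at 37 °C; luminescence read.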

[7] = molecular target: Mitogen-activated protein kinase 10 (Mus musculus) (UniProt Q61831); experiment: JNK3 AlphaScreen Assay (AID 530; active = well fitted curve in either direction with a large enough effect, not every such curve was filed as active;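 also: kinase came from lysate of stimulated human HepG2 cells; signal reports phosphorylation of biotinylated GST-cJun 1-79 at Ser73 with 10 µM ATP; % is scaled to controls: 0 for no effect and ±100 for the full control effect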)
Outline: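 Biotinylated GST-cJun(1-79) served as substrate for JNK3 in HepG2 lysates stimulated with IL-1beta and TNF-alpha. ATP was 10 uM final, pH 7.6. Ser73 phosphorylation was quantified by AlphaScreen (680 nm excitation).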

[8] = molecular target: Cytochrome P450 3A4 (Homo sapiens) (UniProt P08684); experiment: qHTS Assay for Inhibitors and Substrates of Cytochrome P450 3A4 (AID 884); also: potency is read from the fitted curve at half-maximal effect; nearly all actives have a fitted effect of over 50% in size
Cytochrome P450 3A4 (Homo sapiens), sequence (P08684 whole entry, looked up): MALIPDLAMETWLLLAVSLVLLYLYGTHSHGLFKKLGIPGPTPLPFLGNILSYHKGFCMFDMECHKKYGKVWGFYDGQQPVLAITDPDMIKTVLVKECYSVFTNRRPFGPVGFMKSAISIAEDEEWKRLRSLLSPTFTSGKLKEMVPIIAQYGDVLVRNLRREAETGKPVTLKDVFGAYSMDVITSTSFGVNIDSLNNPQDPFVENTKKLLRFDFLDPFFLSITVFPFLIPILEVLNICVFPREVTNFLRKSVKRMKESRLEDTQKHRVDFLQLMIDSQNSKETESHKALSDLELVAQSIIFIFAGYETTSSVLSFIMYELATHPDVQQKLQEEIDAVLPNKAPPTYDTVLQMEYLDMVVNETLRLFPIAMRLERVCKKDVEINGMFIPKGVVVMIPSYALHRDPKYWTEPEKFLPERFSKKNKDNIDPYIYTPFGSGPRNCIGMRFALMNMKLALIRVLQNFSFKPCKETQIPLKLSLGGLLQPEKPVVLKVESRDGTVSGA
Outline: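 Luminescent readout of luciferin produced by CYP3A4 (20 nM) dealkylation of Luciferin-PPXE, 25 uM (its KM). NADPH-driven reaction ran 60 min at RT after 10 min compound preincubation; data scaled to 57 uM ketoconazole as 100% inhibition.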

[9] = molecular target: Cytochrome P450 3A4 (Homo sapiens) (UniProt P08684); experiment: qHTS Assay for Activators of Cytochrome P450 3A4 (AID 885); also: nearly all actives have a fitted effect of over 65% in size
Outline: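 Human CYP3A4 dealkylates Luciferin-PPXE to luciferin, which luciferase detection converts to light. Substrate was at its KM (25uM), buffer 200mM KPO4, reaction 60 min at RT.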

[10] = molecular target: Dual specificity protein kinase CLK4 (Homo sapiens) (UniProt Q9HAZ1); experiment: qHTS Assay for Inhibitors of CDC-like Kinase 4 (ADP-Glo Assay) (AID 1771); also: nearly all actives have a fitted effect of over 70% in size; also: potency is read from the fitted curve at half-maximal effect
Dual specificity protein kinase CLK4 (Homo sapiens), sequence (Q9HAZ1 whole entry, looked up): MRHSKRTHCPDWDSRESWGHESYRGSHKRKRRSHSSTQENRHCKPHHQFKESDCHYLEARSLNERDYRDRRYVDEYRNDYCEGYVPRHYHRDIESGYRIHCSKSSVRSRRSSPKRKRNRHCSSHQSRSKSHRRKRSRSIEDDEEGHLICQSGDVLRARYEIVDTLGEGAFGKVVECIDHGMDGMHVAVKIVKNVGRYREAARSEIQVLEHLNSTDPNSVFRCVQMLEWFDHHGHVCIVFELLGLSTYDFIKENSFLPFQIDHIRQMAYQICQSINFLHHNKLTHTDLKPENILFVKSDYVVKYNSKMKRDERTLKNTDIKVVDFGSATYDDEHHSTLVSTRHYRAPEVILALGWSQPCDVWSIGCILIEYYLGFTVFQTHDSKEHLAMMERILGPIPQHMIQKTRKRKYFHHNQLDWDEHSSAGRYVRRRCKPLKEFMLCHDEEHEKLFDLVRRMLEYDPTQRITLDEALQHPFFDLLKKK
Outline: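 25 nM Clk4, 100 uM RS peptide, 1 uM ATP (final); 2 mM MgCl2, 0.5 mM EGTA, 2.5 mM DTT, 0.01% Triton X-100; 1 hr RT. ADP-Glo readout: ATP depletion 45 min, conversion/luciferase 30 min, luminescence.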

[11] = molecular target: Dual specificity protein kinase CLK4 (Homo sapiens) (UniProt Q9HAZ1); experiment: qHTS Assay for Inhibitors of CDC-like Kinase 4 (ADP-FP Assay) (AID 1795); also: nearly all actives have a fitted effect of over 60% in size; also: potency is read from the fitted curve at half-maximal effect
Outline: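 Kinase activity was followed as ADP output, converted from fluorescence polarization with a calibration curve. Reactions ran one hour at low ATP (1 uM) with RS peptide substrate.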

[12] = molecular target: Ubiquitin carboxyl-terminal hydrolase 1 (Homo sapiens) (UniProt O94782); experiment: Inhibitors of USP1/UAF1: Pilot qHTS (AID 504865); also: nearly all actives have a fitted effect of over 35% in size; also: potency is read from the fitted curve at half-maximal effect
Ubiquitin carboxyl-terminal hydrolase 1 (Homo sapiens), sequence (O94782 whole entry, looked up): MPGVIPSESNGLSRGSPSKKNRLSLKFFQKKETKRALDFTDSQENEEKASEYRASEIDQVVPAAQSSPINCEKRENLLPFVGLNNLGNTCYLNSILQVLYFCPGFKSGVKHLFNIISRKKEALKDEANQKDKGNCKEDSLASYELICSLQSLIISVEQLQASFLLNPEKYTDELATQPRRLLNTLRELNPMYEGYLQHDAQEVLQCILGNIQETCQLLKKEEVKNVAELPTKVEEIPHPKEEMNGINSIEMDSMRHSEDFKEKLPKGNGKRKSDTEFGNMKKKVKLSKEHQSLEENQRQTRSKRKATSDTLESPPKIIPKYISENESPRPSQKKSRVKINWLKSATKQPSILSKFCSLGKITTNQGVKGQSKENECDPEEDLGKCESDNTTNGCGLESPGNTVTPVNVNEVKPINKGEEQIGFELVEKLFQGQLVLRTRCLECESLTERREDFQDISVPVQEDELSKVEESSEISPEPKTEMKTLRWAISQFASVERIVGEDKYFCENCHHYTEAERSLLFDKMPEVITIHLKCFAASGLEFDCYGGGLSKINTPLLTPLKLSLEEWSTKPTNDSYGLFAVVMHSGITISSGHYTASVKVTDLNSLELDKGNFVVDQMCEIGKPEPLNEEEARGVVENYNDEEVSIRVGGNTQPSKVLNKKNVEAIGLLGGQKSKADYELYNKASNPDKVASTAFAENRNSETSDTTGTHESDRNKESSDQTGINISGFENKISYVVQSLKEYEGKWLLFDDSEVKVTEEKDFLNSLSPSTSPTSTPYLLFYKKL
Outline: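 Enzyme-free wells gave the negative control, while test wells held 1nM USP1/UAF1 preincubated with compound for 15 min at room temperature. Ub-Rho at 150nM final started the reaction, and fluorescence at 480/540 nm was recorded kinetically.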

[13] = Primary qHTS for small molecule stabilizers of the endoplasmic reticulum resident proteome: Secreted ER Calcium Modulated Protein (SERCaMP) assay (AID 1508630); also: % is scaled to controls: 0 for no effect and ±100 for the full control effect
Outline: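 The SH-SY5Y reporter protocol was run at 3 concentrations up to 38.3 uM (primary) or 11 concentrations (follow-up): 16 h compound, 100 nM thapsigargin for 4 h, then extracellular luciferase luminescence.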

[14] = Stat Signaling Pathway (AID 446; active = well fitted curve in either direction with a large enough effect, not every such curve was filed as active); conditions: ME-180 SIE beta-lactamase reporter, IL-6 stimulated, 5 h; at 7.69 µM (top of the series) unless noted
Outline: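 Normalization used AC90 stimulation (300 pM IL-6) and AC90 inhibition (125 nM pan-JAK inhibitor at 40 pM IL-6). The underlying signal is SIE-driven beta-lactamase in ME-180 cells after 5 h IL-6 exposure with compound.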

[15] = molecular target: 3',5'-cyclic-AMP phosphodiesterase 4B (Homo sapiens) (UniProt Q07343); experiment: qHTS Assay for Inhibitors of PDE-IV (AID 607; active = well fitted activation curve with a large enough effect in the main read-out, with a control signal flat, not every such curve was filed as active; also: % of control where 0% means no effect)
3',5'-cyclic-AMP phosphodiesterase 4B (Homo sapiens), sequence (Q07343 whole entry, looked up): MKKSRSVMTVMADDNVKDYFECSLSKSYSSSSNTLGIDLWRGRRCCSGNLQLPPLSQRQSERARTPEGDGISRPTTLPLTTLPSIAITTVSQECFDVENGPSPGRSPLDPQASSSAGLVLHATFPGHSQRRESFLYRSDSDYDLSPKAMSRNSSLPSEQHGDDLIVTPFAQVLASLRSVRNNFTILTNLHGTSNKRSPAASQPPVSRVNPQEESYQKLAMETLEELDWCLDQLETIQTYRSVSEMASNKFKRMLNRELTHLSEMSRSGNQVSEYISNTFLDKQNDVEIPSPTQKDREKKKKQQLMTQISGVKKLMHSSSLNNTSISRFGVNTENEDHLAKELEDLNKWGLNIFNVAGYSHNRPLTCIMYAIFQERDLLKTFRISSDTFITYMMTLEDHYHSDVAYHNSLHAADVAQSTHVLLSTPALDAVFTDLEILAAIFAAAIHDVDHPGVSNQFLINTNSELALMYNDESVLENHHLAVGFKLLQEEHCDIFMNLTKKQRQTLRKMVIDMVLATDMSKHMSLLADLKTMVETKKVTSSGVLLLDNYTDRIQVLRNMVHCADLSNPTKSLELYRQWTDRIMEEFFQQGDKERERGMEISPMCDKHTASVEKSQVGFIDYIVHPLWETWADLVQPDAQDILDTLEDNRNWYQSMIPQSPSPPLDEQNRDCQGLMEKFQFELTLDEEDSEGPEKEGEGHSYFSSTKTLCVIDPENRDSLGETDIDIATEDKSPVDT
Outline: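 HEK293 ACTOne cells with CNG channel (1000/well), endogenous PDE4; membrane potential dye, compounds up to 22.9 uM final. Fluorescence Ex 535/Em 590; RO 20-1724 (100 uM final) as reference.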

[16] = molecular target: Dual specificity protein kinase CLK4 (Homo sapiens) (UniProt Q9HAZ1); experiment: qHTS Assay for Inhibitors of CDC-like Kinase 4 (Kinase-Glo Assay) (AID 1770); also: nearly all actives have a fitted effect of over 65% in size; also: potency is read from the fitted curve at half-maximal effect
Outline: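 Clk4 25 nM, RS peptide 100 uM, ATP 1 uM, pH 7.5 Tris, 10 mM MgCl2, 2.5 mM DTT; 4.5 h RT; ATP depletion read by Kinase-Glo luminescence.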

[17] = molecular target: Cytochrome P450 2C9 (Homo sapiens) (UniProt P11712); experiment: qHTS Assay for Inhibitors and Substrates of Cytochrome P450 2C9 (AID 883); also: % is scaled to controls: 0 for no effect and ±100 for the full control effect; nearly all actives have a fitted effect of over 60% in size
Cytochrome P450 2C9 (Homo sapiens), sequence (P11712 whole entry, looked up): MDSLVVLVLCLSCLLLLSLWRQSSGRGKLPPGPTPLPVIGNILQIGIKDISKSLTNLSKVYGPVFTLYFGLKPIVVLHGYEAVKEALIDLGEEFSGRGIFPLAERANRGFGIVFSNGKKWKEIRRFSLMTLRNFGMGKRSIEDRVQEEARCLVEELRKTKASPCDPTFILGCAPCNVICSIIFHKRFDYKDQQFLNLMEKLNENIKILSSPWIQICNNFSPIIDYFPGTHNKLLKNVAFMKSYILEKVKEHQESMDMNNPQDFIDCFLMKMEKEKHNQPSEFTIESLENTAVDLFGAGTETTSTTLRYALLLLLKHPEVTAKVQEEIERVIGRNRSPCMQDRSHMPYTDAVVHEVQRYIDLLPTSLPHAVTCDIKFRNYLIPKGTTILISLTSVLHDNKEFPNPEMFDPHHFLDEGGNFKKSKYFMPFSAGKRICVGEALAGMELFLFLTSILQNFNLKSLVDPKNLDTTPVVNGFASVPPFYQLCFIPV
Outline: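 Human CYP2C9 (10nM) hydroxylated Luciferin-H (100uM, at its KM) to luciferin in 25mM KPO4. Compound was preincubated 10 min at 37C, then NADPH regeneration started a 60 min reaction at 37C. Luminescence was read after detection reagent, normalized to 57uM sulphaphenazole.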

[18] = molecular target: Cytochrome P450 2C19 (Homo sapiens) (UniProt P33261); experiment: qHTS Assay for Inhibitors and Substrates of Cytochrome P450 2C19 (AID 899); also: potency is read from the fitted curve at half-maximal effect; nearly all actives have a fitted effect of over 60% in size
Outline: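 Human CYP2C19 (5nM) with Luciferin-H EGE at 10uM (its KM) in 50mM KPO4 was preincubated with compound for 10 min at 37C. NADPH regeneration started a 60 min 37C reaction. Luciferin was read by luminescence, normalized to 57uM ketoconazole.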

[19] = qHTS Assay for Identification of Small Molecule Agonists for Hypoxia Response Element Signaling Pathway (AID 914; active = well fitted activation curve with a large enough effect in the signal ratio, with a control signal flat, not every such curve was filed as active; the % refers to the signal ratio; also: % of control where 0% means no effect); conditions: ME-180 (cervical carcinoma) HRE-bla reporter, beta-lactamase ratio, CoCl2, 17 h; activation: hits give high values
Outline: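 Compounds in a titration series were added to ME-180 reporter cells alongside an EC50 level of CoCl2. After 17 hours, beta-lactamase activity was read as the 460nm/530nm emission ratio of CCF4, giving AC50 values.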

CC(=O)NCCNc1ncnc2ccc(-c3ccccc3C(F)(F)F)cc12
inactive: Potency [1] > 11.4 µM | activity change, negative = inhibition [2] 12.5% | activity change, negative = inhibition [4] 6.87% | Potency [5] > 46 µM | Potency [6] > 46 µM | Potency [7] | Potency [9] | Potency [11] | Potency [12] | outcome [13]
active: Potency [3] 10 µM | Potency [8] 6.31 µM | Potency [10] 31.6 µM

CCNc1ncc2nc(-c3cc(F)cc(F)c3)c(=O)n(C3CC3)c2n1
inactive: Potency [1] > 11.4 µM | activity change, negative = inhibition [2] 29.9% | activity change, negative = inhibition [4] 23.3% | activity, negative = inhibition [14] 28.9% | Potency [5] > 9.22 µM | Potency [7] | Potency [15] | Potency [10] | Potency [11] | Potency [12] | outcome [13]

COc1ccc(CNc2ncncc2-c2ccc(C(=O)N(C)C)cc2)c(OC)c1
active: Potency [3] 15.8 µM | Potency [8] 0.501 µM
inactive: activity change, negative = inhibition [2] -28.8% | activity change, negative = inhibition [4] 18.9% | activity, negative = inhibition [14] -21% | Potency [5] > 46 µM | Potency [6] > 46 µM | Potency [7] | Potency [9] | Potency [16] | Potency [12] | outcome [13]

COc1ncc2nc(-c3cn(C)c4ccccc34)c(=O)n(-c3ccccc3)c2n1
inactive: Potency [1] > 11.4 µM | activity change, negative = inhibition [2] -0.341% | activity change, negative = inhibition [4] -18.5% | activity, negative = inhibition [14] 6.13% | Potency [6] > 46 µM | Potency [7] | Potency [17] | Potency [9] | Potency [10] | Potency [11] | Potency [12] | outcome [13]
active: Potency [3] 5.01 µM

Cc1noc(C)c1-c1nccc(N2CCN(C)CC2)n1
inactive: activity change, negative = inhibition [2] 16% | activity change, negative = inhibition [4] -10.9% | activity, negative = inhibition [14] 11.7% | Potency [5] > 46 µM | Potency [6] > 46 µM | Potency [7] | Potency [10] | Potency [11] | Potency [12] | outcome [13]
active: Potency [3] 2 µM

Cc1cnc(CNc2cc(-c3ccc4c(c3)OCO4)ncn2)cn1
inactive: Potency [1] > 11.4 µM | activity change, negative = inhibition [2] -3.49% | activity change, negative = inhibition [4] 7.15% | activity, negative = inhibition [14] -3.34% | Potency [5] > 46 µM | Potency [6] > 46 µM | Potency [7] | Potency [15] | Potency [12] | outcome [13]
active: Potency [10] 3.55 µM | Potency [11] 12.6 µM

O=c1c(-c2ccccc2)nc2cnc(N3CCOCC3)nc2n1Cc1cccs1
inactive: activity change, negative = inhibition [2] 20.9% | activity change, negative = inhibition [4] 14.9% | activity, negative = inhibition [14] 20.6% | Potency [5] > 9.22 µM | Potency [6] > 46 µM | Potency [7] | Potency [15] | Potency [10] | Potency [11] | Potency [12] | outcome [13]
active: Potency [3] 2.51 µM

COc1ncc2nc(-c3ccccc3)c(=O)n(CCC#N)c2n1
inactive: Potency [1] > 11.4 µM | activity change, negative = inhibition [2] -23.7% | activity change, negative = inhibition [4] -5.79% | activity, negative = inhibition [14] -14.9% | Potency [5] > 9.22 µM | Potency [6] > 46 µM | Potency [7] | Potency [15] | Potency [10] | Potency [11] | Potency [12] | outcome [13]

Clc1ccccc1-c1nc(NCc2cccs2)c2ccccc2n1
inactive: activity change, negative = inhibition [4] -8.75% | activity, negative = inhibition [14] 0.228% | Potency [5] > 46 µM | Potency [6] > 46 µM | Potency [7] | Potency [9] | outcome [13]
active: Potency [3] 1 µM | Potency [8] 6.31 µM | Potency [18] 7.94 µM | Potency [16] 7.94 µM | Potency [12] 14.1 µM

COc1ncc2nc(-c3ccc(Cl)cc3)c(=O)n(Cc3cccs3)c2n1
inactive: Potency [1] > 11.4 µM | activity change, negative = inhibition [2] -16.7% | activity change, negative = inhibition [4] 2.52% | activity, negative = inhibition [14] -18.3% | Potency [5] > 9.22 µM | Potency [6] > 46 µM | Potency [15] | Potency [10] | Potency [11] | Potency [12] | outcome [13]

Clc1ccccc1-c1nc(NCc2cccnc2)c2ccccc2n1
active: Potency [3] 0.631 µM | Potency [8] 2.51 µM | Potency [16] 28.2 µM | Potency [12] 20 µM
inactive: activity change, negative = inhibition [2] -8.93% | activity change, negative = inhibition [4] 17.1% | activity, negative = inhibition [14] -13.8% | Potency [5] > 46 µM | Potency [6] > 46 µM | Potency [7] | Potency [9] | outcome [13]

CN1CCN(c2ncc3nc(-c4cccs4)c(=O)n(Cc4ccc(F)cc4)c3n2)CC1
inactive: Potency [1] > 11.4 µM | Potency [5] > 9.22 µM | Potency [6] > 46 µM | Potency [15] | Potency [10] | Potency [11] | Potency [12] | outcome [13]

Cn1cc(-c2nc3cncnc3n(Cc3ccccc3Cl)c2=O)c2ccccc21
active: Potency [3] 3.16 µM
inactive: Potency [1] > 11.4 µM | activity change, negative = inhibition [4] 3.77% | Potency [5] > 9.22 µM | Potency [6] > 46 µM | Potency [15] | Potency [9] | activation [19] 15.7% | Potency [10] | Potency [11] | Potency [12] | outcome [13]

O=c1c(-c2cc(F)cc(F)c2)nc2cnc(N3CCNCC3)nc2n1Cc1ccc(F)cc1
inactive: Potency [1] > 11.4 µM | Potency [5] > 9.22 µM | Potency [6] > 46 µM | Potency [7] | Potency [15] | Potency [10] | Potency [11] | outcome [13]

CS(=O)(=O)Nc1cccc(-c2nccc(Nc3ccc(F)cc3)n2)c1
inactive: Potency [1] > 11.4 µM | activity change, negative = inhibition [2] -12.6% | activity change, negative = inhibition [4] 2.44% | activity, negative = inhibition [14] -20.3% | Potency [5] > 46 µM | Potency [6] > 46 µM | Potency [7] | Potency [15] | Potency [9] | outcome [13]
active: Potency [3] 0.126 µM | Potency [10] 10 µM | Potency [11] 11.2 µM
